Screening results as filed in PubChem BioAssay.
HT1080 IDH1KD tx: qHTS for induction of synthetic lethality in tumor cells producing 2HG: qHTS for the HT-1080-IDH1KD cell line; 360,000 tested, 2% active; Potency, µM (titrated, usually from 46.1 µM), for the others: top-dose activity, negative = toxicity, actives largely listed as cytotoxic; AID 686971, 2013; HT-1080 IDH1 knockdown viability, ATP luminescence, 48 h;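 note: potency is the fitted concentration of half-maximal effect; 0% = DMSO wells and -100% = cell-free medium wells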
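IDH1KD HT-1080 cells, 750/well, RPMI + 5% FBS; compound pinned after 2 h settling; 48 h, 37 °C; CellTiter-Glo luminescence; % activity normalised to DMSO and no-cell wells; curves fitted, classed by r2 and efficacy.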
HT1080NT lethal: qHTS for induction of synthetic lethality in tumor cells producing 2HG: qHTS for the HT-1080-NT fibrosarcoma cell line; 360,000 tested, 1.6% active; HT-1080-NT fibrosarcoma viability, CellTiter-Glo ATP luminescence, 48 h; Potency, µM (doses to about 46.1 µM), without a hit: at the highest dose activity, negative = less viability, actives largely listed as cytotoxic;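 note: NT is the 2HG producing partner of a matched IDH1 knockdown line; potency is the fitted concentration of half-maximal effect; 0% = DMSO-treated cells and -100% = media-only wells without cells; nearly all actives have a fitted effect of over 55% in size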
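Luminescent CellTiter-Glo readout after 48 hours of compound exposure at 37 degrees C defined viability of HT-1080-NT cells. Activity was normalized to DMSO wells and cell-free media wells; concentration-response curves were fitted and assigned curve classes.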
ELG1 repair inh: qHTS screen for small molecules that inhibit ELG1-dependent DNA repair in human embryonic kidney (HEK293T) cells expressing luciferase-tagged ELG1. HEK293T ELG1-luciferase reporter, luminescence, 16 h; DNA damage induced by 5-fluorouridine. Potency, µM (titrated, usually from 46.1 µM), for inactives: at the highest dose activity change, negative = inhibition, hits mostly inhibitors. 330,000 tested, 2.3% active; note: potency is the fitted concentration of half-maximal effect; nearly all actives have a fitted effect of over 55% in size
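Luminescence from the luciferase reporter, measured 30 min after ONE-Glo reagent at room temperature, was the read-out. Beforehand, 2,000 cells per well were exposed for 16 hr at 37 °C to 5-fluorouridine together with compound or vehicle.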
DT40 TDP1 CPT: qHTS for Inhibitors of human tyrosyl-DNA phosphodiesterase 1 (TDP1): qHTS in cells in presence of CPT; chicken DT40 Tdp1-/-;hTDP1 cells + 20 nM CPT, ATP luminescence, 48 h; Potency, µM (titrated, usually from 46.2 µM), for inactives: top-dose activity change, negative = growth inhibition, usual class: inhibitors; 420,000 tested, 12% active; AID 686979, 2013; note: potency is the fitted concentration of half-maximal effect; nearly all actives have a fitted effect of over 55% in size
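Cell growth measured by CellTiter-Glo luminescence after a minimum 48 h, 37 C compound exposure with 20 nM CPT in Tdp1-knockout DT40 cells stably expressing hTDP1, seeded 400/well; qHTS titration format.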
DT40 TDP1 no CPT: qHTS for Inhibitors of human tyrosyl-DNA phosphodiesterase 1 (TDP1): qHTS in cells in absence of CPT; Potency, µM (doses to about 46.2 µM), inactives show at the top dose activity change, negative = growth inhibition, usual class: inhibitors; 420,000 tested, 15% active; DT40 Tdp1-/- hTDP1 cells, no CPT, ATP luminescence, 48 h; note: potency is the fitted concentration of half-maximal effect; nearly all actives have a fitted effect of over 55% in size
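Growth of hTDP1-complemented DT40 Tdp1-knockout cells is measured by ATP luminescence after at least 48 hr compound exposure at 37 °C, with DMSO substituting for the 20 nM CPT used in the parallel screen.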
IL1B secr inh: qHTS for Inhibitors of Inflammasome Signaling: IL-1-beta AlphaLISA Primary Screen. THP-1 LPS/ATP IL-1B secretion, AlphaLISA, 16 h; stronger effect = lower value. 360,000 tested, 4.7% active. activity change, % at 57.5 µM; in the data active = activity change below about -50%; inconclusive = mostly about -30% to -49%
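Secreted IL-1B measured by AlphaLISA bead assay after 16 h compound exposure of THP-1 cells; compounds (final up to 57.5 uM) added 1 h before LPS (250 ng/mL) and ATP (1.25 mM) stimulation; lower signal means less secretion.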
Starred values were filed as active, the others as inactive. A selection: hits, their analogues and other compounds. The true share with any hit is near 19%. Unless noted, calls come from the whole dose curve; as a rule, active = well fitted curve in the direction sought with a large enough effect; inconclusive = small, poorly fitted or top-dose-only effect, or another doubt; inactive = no such curve, though single readings can be large; an effect the other way counts as inactive or inconclusive. Unless noted, % is set by controls: 0 for no effect and ±100 for the full control effect.

Results for CC(C)CN(C(=O)COC(=O)C1CC1)c1c(N)n(Cc2ccccc2)c(=O)[nH]c1=O ?
HT1080 IDH1KD tx: -0.7%; HT1080NT lethal: 1.4%; ELG1 repair inh: 16.7%; DT40 TDP1 CPT: -11.5%; DT40 TDP1 no CPT: -4.9%; IL1B secr inh: 2.3

What do the screens show for `CN(C)CCNc1ncnc2c1ncn2[C@H]1CN(Cc2ccc(-c3ccccc3)cc2)C[C@@H](CO)O1`?
HT1080 IDH1KD tx: 20.6µM*; HT1080NT lethal: 6.51µM*; DT40 TDP1 CPT: 29.1µM*; DT40 TDP1 no CPT: 20.6µM*; IL1B secr inh: -5.1

Results for COc1ccc2c(c1)CCc1c-2nc2ccccc2c1N1CCOCC1 ?
HT1080 IDH1KD tx: inconclusive; HT1080NT lethal: inconclusive; ELG1 repair inh: 6.5%; DT40 TDP1 CPT: 1.64µM*; DT40 TDP1 no CPT: 2.06µM*; IL1B secr inh: inconclusive

Results for COc1ccc(-n2c(=O)c(C)nc3cncnc32)cc1 ?
DT40 TDP1 CPT: 11.3%; DT40 TDP1 no CPT: -7.5%

Results for CCSc1nc2c([nH]c3ccccc32)c(=O)n1CC ?
DT40 TDP1 CPT: 3.0%; DT40 TDP1 no CPT: -19.3%

Results for O=C(O)C1CC(=O)N(c2ccc3c(c2)OCCO3)C1 (configuration not stated) ?
HT1080 IDH1KD tx: 13.9%; HT1080NT lethal: 14.3%; ELG1 repair inh: 0.0%; DT40 TDP1 CPT: 13µM*; DT40 TDP1 no CPT: 13µM*; IL1B secr inh: 7.1

How did Cc1ccc(-c2nc3ccccc3o2)cc1NC(=O)c1cccc2c(Cl)cccc12 do in these assays?
DT40 TDP1 CPT: inconclusive; DT40 TDP1 no CPT: -23.4%

What do the screens show for `CC(C)C[C@@H](CN1CCC[C@H]1CN1C(=O)C(=O)NC[C@@H]1Cc1ccccc1)N1C[C@H](Cc2ccccc2)N(CC2CCCCC2)C(=O)C1=O`?
HT1080 IDH1KD tx: inconclusive; HT1080NT lethal: inconclusive; DT40 TDP1 CPT: inconclusive; DT40 TDP1 no CPT: inconclusive; IL1B secr inh: 0.0

Results for O=C(NCC(c1ccc2c(c1)OCO2)N1CCOCC1)c1c(F)cccc1F (configuration not stated) ?
DT40 TDP1 CPT: -14.8%; DT40 TDP1 no CPT: -11.5%

How did CCOc1cc(C(=S)N2CCCC2)ccc1OCC(=O)Nc1c(C)cc(C)cc1C do in these assays?
HT1080 IDH1KD tx: -5.6%; HT1080NT lethal: -15.9%; ELG1 repair inh: 20.6µM*; DT40 TDP1 CPT: 18.4µM*; DT40 TDP1 no CPT: 16.4µM*; IL1B secr inh: -3.9

What do the screens show for `Cc1cccc(N2CCN(S(=O)(=O)c3csc(C(N)=O)c3)CC2)c1C`?
DT40 TDP1 CPT: 11.6µM*; DT40 TDP1 no CPT: 20.6µM*

What do the screens show for `Cc1cc(S(=O)(=O)NCCc2csc(-c3cccc(F)c3)n2)ccc1F`?
DT40 TDP1 CPT: inconclusive; DT40 TDP1 no CPT: 1.3µM*

Results for COC(=O)Cn1cnc2c(C#N)c3n(c2c1=O)CCCCC3 ?
HT1080 IDH1KD tx: 3.1%; HT1080NT lethal: 9.1%; ELG1 repair inh: -1.7%; DT40 TDP1 CPT: -23.7%; DT40 TDP1 no CPT: -4.8%; IL1B secr inh: 9.8

How did CC(C)[C@H](NC(=O)OC(C)(C)C)c1cc(C(=O)N[C@@H](C)c2ccccc2)c(N)s1 do in these assays?
HT1080 IDH1KD tx: -2.4%; HT1080NT lethal: -6.7%; DT40 TDP1 CPT: inconclusive; DT40 TDP1 no CPT: inconclusive; IL1B secr inh: -28.1

What do the screens show for `Cc1ccc(NC(=S)N2CCN(S(=O)(=O)c3ccc(F)cc3)CC2)cc1`?
HT1080 IDH1KD tx: 18.7%; HT1080NT lethal: 0.3%; ELG1 repair inh: -1.4%; DT40 TDP1 CPT: 1.0%; DT40 TDP1 no CPT: -0.1%; IL1B secr inh: inactive

Results for Cc1ccccc1C(=O)Nc1ccc2c(C#N)c3nc4ccccc4nc3n2c1 ?
HT1080 IDH1KD tx: 4.2%; HT1080NT lethal: 2.0%; ELG1 repair inh: 18.4µM*; DT40 TDP1 CPT: 20.6µM*; DT40 TDP1 no CPT: 20.6µM*; IL1B secr inh: -0.8

Results for CC1=C(CCN2CCN(C3CCCC3)C(CCO)C2)C(C)(C)CCC1 (configuration not stated) ?
HT1080 IDH1KD tx: -21.1%; HT1080NT lethal: -26.3%; ELG1 repair inh: inconclusive; DT40 TDP1 CPT: 20.6µM*; DT40 TDP1 no CPT: inconclusive; IL1B secr inh: -8.7

What do the screens show for `O=C(c1ccc(CS(=O)Cc2ccc(Cl)cc2)o1)N1CCN(c2ccccn2)CC1` (configuration not stated)?
HT1080 IDH1KD tx: -10.4%; HT1080NT lethal: -0.9%; ELG1 repair inh: inconclusive; DT40 TDP1 CPT: inconclusive; DT40 TDP1 no CPT: inconclusive; IL1B secr inh: -62.0*

How did N#Cc1ccccc1Cn1cc(/C=N/Nc2ccc([N+](=O)[O-])cn2)c2ccccc21 do in these assays?
HT1080 IDH1KD tx: 0.0%; HT1080NT lethal: -0.2%; ELG1 repair inh: 6.51µM*; DT40 TDP1 CPT: inconclusive; DT40 TDP1 no CPT: 23.1µM*; IL1B secr inh: -4.4
